Measurements reported in PubChem BioAssay AID1159580 (chemical genetic matrix, 2015).
In all, about 5,500 compounds went through this assay and about 2,000 (36%) were called active. Inconclusive results (about 18%) are left out. Rule as the data show it: active = normalized growth mostly below about 0.91 (no sharp cut-off); inconclusive = no clear call, values can overlap the other calls; inactive = mostly above about 0.92. The list shows a part of the results.

Assay: chemical genetic growth profiling, strain panel (AID 1159580);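 also: tested at 20 µM; growth read once vehicle control cultures reached saturation at 30 °C; 1 = growth at the plate median or of vehicle wells; lower values mean less growth of the strain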
Details: S. cerevisiae deletion strains, growth OD

Measured: normalized growth

O=Cc1ccccc1O[C@@H]1O[C@H](CO)[C@H](O)[C@@H](O)[C@H]1O
inactive: locus YHR030C, strain SLT2, hits give low values 1.06 | locus YHR079C, strain IRE1, hits give low values 1.06 | locus YJL095W, strain BCK1, hits give low values 0.996 | locus YJR066W, strain TOR1, hits give low values 0.99 | locus YLR113W, strain HOG1, hits give low values 1.03 | locus YNL183C, strain NPR1, hits give low values 0.992 | locus YOR231W, strain MKK1, hits give low values 1.06 | locus YPL256C, strain CLN2, hits give low values 1.06
